# Results published in paper PMC7862700, “An all-to-all approach to the identification of sequence-specific readers for epigenetic DNA modifications on cytosine”.
# What was measured:
# Assay in all cases: DAPPL (digital affinity profiling via proximity ligation, sequencing); 10 mM Tris-HCl pH 7.5, 50 mM NaCl, 1 mM DTT, 4% glycerol, room temperature, 30 min; GST-TFs on glutathione beads, 16-mer random dsDNA library, 0.1% formaldehyde crosslink after washing; high values mean tight binding
# FLI1 = target: T1, FLI1 (Homo sapiens, UniProt Q01543 1-452); conditions: protein: recombinant; tags: N-terminal GST; dsDNA, one strand shown
# T1 sequence: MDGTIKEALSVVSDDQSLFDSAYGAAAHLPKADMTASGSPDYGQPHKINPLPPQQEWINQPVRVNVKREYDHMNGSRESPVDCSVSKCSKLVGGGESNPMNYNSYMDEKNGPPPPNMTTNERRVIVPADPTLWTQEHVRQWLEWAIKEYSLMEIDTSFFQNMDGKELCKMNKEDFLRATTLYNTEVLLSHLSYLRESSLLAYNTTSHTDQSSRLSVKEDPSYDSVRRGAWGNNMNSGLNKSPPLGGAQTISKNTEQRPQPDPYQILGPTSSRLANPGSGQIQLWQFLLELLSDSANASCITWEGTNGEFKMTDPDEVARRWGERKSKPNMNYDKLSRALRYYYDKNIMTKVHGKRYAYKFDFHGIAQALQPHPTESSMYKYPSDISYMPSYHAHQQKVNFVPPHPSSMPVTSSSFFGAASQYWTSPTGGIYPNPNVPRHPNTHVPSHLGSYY
# Summary of the method: (§1)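 Binding signal is given per hexamer as its read frequency for a factor divided by its frequency in the tag-only sample. GST-fused human transcription factors were expressed in yeast, captured on glutathione beads, barcoded with DNA and pooled with that sample, then incubated with 200 nmole of a 16-mer random double-stranded DNA library in Tris/NaCl/DTT/glycerol buffer for 30 min at room temperature. The pools were then washed, crosslinked, proximity-ligated, amplified by PCR and sequenced on an Illumina NextSeq500.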
# ELK1 = target: T2, ELK1 (Homo sapiens, UniProt P19419 1-428); conditions: protein: recombinant; tags: N-terminal GST; dsDNA, one strand shown
# T2 sequence: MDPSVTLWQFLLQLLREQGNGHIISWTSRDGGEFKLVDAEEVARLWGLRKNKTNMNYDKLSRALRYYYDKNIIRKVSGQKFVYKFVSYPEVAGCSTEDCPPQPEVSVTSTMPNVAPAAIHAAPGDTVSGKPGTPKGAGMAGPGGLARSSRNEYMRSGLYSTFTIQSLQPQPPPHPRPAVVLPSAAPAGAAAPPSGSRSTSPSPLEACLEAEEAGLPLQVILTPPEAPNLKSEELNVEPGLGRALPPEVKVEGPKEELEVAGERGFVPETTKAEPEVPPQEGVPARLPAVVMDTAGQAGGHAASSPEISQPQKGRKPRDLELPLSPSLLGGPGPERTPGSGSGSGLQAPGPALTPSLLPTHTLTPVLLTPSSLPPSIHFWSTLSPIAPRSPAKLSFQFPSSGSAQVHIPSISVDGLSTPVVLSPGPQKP
# Summary of the method: as §1
# GABPA = target: T3, GABPA (Homo sapiens, UniProt Q06546 1-454); conditions: protein: recombinant; tags: N-terminal GST; dsDNA, one strand shown
# T3 sequence: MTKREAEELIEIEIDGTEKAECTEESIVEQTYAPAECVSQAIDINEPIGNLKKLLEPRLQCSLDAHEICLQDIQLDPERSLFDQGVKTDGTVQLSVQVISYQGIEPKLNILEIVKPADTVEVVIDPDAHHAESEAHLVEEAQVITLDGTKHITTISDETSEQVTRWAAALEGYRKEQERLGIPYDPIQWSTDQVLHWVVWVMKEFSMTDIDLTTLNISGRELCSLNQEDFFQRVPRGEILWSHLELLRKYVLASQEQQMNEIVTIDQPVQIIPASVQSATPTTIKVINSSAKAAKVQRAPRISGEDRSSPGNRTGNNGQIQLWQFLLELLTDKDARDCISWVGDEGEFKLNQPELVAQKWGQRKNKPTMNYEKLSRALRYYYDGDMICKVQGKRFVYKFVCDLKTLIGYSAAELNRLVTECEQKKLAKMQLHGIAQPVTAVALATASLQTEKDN
# Summary of the method: as §1
# ERG = target: T4, ERG (Homo sapiens, UniProt P11308 1-479); conditions: protein: recombinant; tags: N-terminal GST; dsDNA, one strand shown
# T4 sequence: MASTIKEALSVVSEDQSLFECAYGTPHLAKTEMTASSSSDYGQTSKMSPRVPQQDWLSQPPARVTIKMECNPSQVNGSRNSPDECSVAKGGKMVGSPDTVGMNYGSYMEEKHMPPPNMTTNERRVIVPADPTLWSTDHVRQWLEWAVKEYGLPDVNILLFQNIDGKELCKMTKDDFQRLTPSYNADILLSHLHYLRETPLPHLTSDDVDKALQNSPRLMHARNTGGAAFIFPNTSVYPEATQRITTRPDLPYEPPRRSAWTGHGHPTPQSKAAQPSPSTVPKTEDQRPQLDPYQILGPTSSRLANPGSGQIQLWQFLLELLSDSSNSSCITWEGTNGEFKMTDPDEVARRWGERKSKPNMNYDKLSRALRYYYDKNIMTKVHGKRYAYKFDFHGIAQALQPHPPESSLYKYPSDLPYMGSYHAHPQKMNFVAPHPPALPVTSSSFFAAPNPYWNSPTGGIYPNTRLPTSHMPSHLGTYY
# Summary of the method: as §1
# ELF1 = ELF1 (Homo sapiens, UniProt P32519 1-619); conditions: protein: recombinant; tags: N-terminal GST; dsDNA, one strand shown
# Summary of the method: as §1
# EHF = target: T5, EHF (Homo sapiens, UniProt Q9NZC4 1-300); conditions: protein: recombinant; tags: N-terminal GST; dsDNA, one strand shown
# T5 sequence: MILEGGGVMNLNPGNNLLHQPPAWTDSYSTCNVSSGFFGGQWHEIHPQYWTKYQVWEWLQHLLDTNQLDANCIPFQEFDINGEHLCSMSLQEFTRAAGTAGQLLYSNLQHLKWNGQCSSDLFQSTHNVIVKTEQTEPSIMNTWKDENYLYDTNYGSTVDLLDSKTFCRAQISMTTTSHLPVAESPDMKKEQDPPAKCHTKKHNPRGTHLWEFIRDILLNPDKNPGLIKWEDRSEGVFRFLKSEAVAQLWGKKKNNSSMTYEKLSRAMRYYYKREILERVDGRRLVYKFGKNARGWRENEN
# Summary of the method: as §1
# SPI1 = SPI1 (Homo sapiens, UniProt P17947 1-270); conditions: protein: recombinant; tags: N-terminal GST; dsDNA, one strand shown
# Summary of the method: as §1
# SPIB = SPIB (Homo sapiens, UniProt Q01892 1-262); conditions: protein: recombinant; tags: N-terminal GST; dsDNA, one strand shown
# Summary of the method: as §1
# ELK3 = target: T6, ELK3 (Homo sapiens, UniProt P41970 1-407); conditions: protein: recombinant; tags: N-terminal GST; dsDNA, one strand shown
# T6 sequence: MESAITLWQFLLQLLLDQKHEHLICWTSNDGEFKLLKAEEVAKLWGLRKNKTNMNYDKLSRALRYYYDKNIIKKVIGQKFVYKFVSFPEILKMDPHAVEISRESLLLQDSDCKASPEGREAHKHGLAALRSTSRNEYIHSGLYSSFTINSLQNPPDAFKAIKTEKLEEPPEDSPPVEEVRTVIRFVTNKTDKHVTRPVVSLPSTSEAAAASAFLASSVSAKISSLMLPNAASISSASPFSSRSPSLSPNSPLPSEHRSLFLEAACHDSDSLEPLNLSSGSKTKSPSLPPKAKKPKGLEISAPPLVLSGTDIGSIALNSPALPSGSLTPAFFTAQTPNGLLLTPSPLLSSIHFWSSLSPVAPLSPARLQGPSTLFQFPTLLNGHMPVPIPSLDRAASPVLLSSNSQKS
# Summary of the method: as §1
# FEV = target: T7, FEV (Homo sapiens, UniProt Q99581 1-238); conditions: protein: recombinant; tags: N-terminal GST; dsDNA, one strand shown
# T7 sequence: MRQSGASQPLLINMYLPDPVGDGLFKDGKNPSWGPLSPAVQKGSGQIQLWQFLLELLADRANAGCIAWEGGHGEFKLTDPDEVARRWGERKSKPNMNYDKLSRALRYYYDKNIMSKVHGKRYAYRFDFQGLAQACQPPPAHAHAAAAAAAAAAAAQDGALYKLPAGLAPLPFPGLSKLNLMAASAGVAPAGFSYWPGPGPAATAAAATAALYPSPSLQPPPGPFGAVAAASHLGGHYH
# Summary of the method: as §1
# ETV5 = ETV5 (Homo sapiens, UniProt P41161 1-510); conditions: protein: recombinant; tags: N-terminal GST; dsDNA, one strand shown
# Summary of the method: as §1
# HSF1 = HSF1 (Homo sapiens, UniProt Q00613 1-529); conditions: protein: recombinant; tags: N-terminal GST; chain copies: 3; dsDNA, one strand shown
# Summary of the method: as §1
# SPIC = target: T8, SPIC (Homo sapiens, UniProt Q8N5J4 1-248); conditions: protein: recombinant; tags: N-terminal GST; dsDNA, one strand shown
# T8 sequence: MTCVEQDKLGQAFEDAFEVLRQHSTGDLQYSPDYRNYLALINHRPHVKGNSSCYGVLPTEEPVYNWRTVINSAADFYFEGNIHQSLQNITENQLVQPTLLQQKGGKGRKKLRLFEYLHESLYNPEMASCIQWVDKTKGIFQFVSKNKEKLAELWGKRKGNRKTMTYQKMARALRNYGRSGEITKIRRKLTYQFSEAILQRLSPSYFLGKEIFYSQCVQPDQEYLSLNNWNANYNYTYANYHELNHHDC
# Summary of the method: as §1
# ELF4 = ELF4 (Homo sapiens, UniProt Q99607 1-663); conditions: protein: recombinant; tags: N-terminal GST; dsDNA, one strand shown
# Summary of the method: as §1
# ELK4 = target: T9, ELK4 (Homo sapiens, UniProt P28324-2 1-405); conditions: protein: recombinant; tags: N-terminal GST; dsDNA, one strand shown
# T9 sequence: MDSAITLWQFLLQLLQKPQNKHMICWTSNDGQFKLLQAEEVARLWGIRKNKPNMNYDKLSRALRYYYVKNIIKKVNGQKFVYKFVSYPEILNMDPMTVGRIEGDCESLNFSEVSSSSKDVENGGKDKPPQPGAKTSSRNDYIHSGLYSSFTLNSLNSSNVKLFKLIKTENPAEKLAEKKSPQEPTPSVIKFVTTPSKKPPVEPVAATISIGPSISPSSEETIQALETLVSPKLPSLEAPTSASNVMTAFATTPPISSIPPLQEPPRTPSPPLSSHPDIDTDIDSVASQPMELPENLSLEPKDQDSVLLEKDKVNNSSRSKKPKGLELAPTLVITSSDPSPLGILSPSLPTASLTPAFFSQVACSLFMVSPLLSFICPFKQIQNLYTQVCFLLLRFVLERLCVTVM
# Summary of the method: as §1
# ETV2 = target: T10, ETV2 (Homo sapiens, UniProt O00321 1-342); conditions: protein: recombinant; tags: N-terminal GST; dsDNA, one strand shown
# T10 sequence: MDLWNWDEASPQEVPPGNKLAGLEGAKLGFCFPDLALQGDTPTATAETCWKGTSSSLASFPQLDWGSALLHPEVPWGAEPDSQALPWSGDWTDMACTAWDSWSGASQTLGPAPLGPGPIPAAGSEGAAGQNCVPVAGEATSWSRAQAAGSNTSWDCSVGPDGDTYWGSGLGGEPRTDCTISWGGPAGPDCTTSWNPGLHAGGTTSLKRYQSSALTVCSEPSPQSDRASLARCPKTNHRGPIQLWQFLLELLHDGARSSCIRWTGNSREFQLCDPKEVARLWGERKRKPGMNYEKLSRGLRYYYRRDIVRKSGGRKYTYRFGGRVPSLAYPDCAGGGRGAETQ
# Summary of the method: as §1
# ELF3 = target: T11, ELF3 (Homo sapiens, UniProt P78545 1-371); conditions: protein: recombinant; tags: N-terminal GST; dsDNA, one strand shown
# T11 sequence: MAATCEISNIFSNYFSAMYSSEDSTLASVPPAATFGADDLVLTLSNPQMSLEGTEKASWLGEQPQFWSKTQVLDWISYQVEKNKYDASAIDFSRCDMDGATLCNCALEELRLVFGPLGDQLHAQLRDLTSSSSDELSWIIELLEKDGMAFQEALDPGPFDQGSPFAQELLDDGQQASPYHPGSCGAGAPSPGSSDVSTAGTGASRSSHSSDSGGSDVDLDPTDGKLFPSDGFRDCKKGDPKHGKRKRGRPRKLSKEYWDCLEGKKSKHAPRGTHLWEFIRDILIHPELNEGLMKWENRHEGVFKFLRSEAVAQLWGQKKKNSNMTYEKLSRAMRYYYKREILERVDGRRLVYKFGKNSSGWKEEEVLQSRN
# Summary of the method: as §1
# CRX = CRX (Homo sapiens, UniProt O43186 1-299); conditions: protein: recombinant; tags: N-terminal GST; dsDNA, one strand shown
# Summary of the method: as §1
# ETV1 = ETV1 (Homo sapiens, UniProt P50549 1-477); conditions: protein: recombinant; tags: N-terminal GST; dsDNA, one strand shown
# Summary of the method: as §1
# Sequence of ETV5 (P41161 whole entry): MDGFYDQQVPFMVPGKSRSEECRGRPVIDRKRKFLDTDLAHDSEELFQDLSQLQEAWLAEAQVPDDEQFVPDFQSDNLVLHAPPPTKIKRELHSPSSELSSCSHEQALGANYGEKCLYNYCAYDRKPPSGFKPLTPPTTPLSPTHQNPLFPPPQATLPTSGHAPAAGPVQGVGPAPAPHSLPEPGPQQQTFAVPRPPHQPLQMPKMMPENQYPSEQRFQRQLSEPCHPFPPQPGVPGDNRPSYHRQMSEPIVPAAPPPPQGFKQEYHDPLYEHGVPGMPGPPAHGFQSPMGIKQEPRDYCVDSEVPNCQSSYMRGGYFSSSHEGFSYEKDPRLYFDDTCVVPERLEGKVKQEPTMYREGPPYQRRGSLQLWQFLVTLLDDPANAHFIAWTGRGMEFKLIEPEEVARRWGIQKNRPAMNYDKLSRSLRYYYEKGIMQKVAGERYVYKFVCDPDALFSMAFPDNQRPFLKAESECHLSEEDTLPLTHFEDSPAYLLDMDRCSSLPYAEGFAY
# Sequence of ELF1 (P32519 whole entry): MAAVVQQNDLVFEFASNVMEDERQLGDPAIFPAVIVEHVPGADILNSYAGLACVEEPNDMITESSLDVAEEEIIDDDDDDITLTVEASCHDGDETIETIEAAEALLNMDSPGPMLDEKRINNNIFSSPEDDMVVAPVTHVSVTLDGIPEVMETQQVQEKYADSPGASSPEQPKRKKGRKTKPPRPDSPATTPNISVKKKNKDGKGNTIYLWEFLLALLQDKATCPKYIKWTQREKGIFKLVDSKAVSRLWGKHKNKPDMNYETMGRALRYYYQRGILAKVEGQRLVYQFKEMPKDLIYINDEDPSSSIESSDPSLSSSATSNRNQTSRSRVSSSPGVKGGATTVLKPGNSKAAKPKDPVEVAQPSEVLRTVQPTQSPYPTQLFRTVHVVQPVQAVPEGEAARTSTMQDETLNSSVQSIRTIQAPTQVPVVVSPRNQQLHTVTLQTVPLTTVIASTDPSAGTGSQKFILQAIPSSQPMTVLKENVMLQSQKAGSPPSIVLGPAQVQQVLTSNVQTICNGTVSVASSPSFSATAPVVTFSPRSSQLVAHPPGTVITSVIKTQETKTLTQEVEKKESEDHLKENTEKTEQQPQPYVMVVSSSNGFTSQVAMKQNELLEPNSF
# Sequence of ETV1 (P50549 whole entry): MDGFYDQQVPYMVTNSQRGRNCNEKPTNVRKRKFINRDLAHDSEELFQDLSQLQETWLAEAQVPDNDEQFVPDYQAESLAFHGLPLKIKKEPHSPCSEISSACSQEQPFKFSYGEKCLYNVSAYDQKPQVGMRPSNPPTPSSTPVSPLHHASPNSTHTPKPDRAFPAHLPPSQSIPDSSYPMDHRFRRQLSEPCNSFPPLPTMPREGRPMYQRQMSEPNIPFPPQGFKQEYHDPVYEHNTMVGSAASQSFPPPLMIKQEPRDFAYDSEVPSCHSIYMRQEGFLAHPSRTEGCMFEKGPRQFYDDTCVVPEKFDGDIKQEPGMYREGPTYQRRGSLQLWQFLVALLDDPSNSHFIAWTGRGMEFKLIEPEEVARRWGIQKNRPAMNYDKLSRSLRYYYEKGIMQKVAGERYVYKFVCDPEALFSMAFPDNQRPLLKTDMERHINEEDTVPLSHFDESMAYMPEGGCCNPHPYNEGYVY
# Sequence of CRX (O43186 whole entry): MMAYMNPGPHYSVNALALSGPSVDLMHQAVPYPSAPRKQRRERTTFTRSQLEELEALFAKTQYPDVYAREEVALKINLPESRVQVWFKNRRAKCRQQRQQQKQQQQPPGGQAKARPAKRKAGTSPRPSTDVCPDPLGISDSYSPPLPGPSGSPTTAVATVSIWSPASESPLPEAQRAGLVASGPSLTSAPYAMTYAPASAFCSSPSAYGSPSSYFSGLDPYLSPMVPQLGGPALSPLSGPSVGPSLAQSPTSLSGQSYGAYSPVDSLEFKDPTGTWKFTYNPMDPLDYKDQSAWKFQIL
# Sequence of HSF1 (Q00613 whole entry): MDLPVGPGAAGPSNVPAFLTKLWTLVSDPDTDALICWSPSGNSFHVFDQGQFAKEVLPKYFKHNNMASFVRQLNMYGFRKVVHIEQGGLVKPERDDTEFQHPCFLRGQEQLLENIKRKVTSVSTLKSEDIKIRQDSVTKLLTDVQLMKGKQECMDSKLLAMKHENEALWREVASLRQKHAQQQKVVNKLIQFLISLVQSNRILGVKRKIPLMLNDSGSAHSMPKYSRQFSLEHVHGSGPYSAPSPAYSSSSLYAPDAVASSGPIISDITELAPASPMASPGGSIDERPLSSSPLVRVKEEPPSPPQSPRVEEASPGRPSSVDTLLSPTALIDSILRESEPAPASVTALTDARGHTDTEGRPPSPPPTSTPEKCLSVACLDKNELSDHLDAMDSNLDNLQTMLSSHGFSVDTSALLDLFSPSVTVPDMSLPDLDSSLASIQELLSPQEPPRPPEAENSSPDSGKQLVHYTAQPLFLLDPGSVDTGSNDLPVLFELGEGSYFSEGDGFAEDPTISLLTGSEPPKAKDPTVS
# Sequence of SPIB (Q01892 whole entry): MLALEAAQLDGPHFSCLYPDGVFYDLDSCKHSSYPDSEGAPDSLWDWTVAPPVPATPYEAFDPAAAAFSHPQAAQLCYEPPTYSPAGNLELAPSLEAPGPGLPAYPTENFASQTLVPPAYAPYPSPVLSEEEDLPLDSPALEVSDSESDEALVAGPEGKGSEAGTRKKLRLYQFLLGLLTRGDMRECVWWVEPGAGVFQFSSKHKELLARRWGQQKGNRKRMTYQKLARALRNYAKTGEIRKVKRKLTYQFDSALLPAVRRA
# Sequence of ELF4 (Q99607 whole entry): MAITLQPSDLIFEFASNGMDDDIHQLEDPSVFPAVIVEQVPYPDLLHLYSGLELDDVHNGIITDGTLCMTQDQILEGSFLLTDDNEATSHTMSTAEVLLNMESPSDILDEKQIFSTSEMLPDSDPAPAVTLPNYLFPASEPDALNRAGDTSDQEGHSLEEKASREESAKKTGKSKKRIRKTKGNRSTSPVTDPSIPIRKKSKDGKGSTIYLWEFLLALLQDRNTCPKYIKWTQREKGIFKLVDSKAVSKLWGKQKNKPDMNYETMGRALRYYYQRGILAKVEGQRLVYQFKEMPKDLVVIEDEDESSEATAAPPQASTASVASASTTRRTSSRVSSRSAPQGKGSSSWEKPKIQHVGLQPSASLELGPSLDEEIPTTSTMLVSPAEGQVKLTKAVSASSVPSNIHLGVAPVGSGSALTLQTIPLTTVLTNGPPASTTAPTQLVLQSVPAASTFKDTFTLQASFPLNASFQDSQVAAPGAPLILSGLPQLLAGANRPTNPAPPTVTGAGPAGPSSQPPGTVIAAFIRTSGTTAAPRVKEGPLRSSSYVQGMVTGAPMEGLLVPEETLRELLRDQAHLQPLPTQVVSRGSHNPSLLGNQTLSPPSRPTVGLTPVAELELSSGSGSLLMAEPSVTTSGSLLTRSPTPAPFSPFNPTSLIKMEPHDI
sequence,measurement,setting,value
TAAGTT,binding signal,FLI1,"1.23 fold enrichment (6-mer frequency, TF over GST control)"
same,binding signal,ELK1,"1.39 fold enrichment (6-mer frequency, TF over GST control)"
same,binding signal,GABPA,"1.33 fold enrichment (6-mer frequency, TF over GST control)"
same,binding signal,ERG,"1.25 fold enrichment (6-mer frequency, TF over GST control)"
same,binding signal,ELF1,"1.3 fold enrichment (6-mer frequency, TF over GST control)"
same,binding signal,EHF,"1.38 fold enrichment (6-mer frequency, TF over GST control)"
same,binding signal,SPI1,"1.31 fold enrichment (6-mer frequency, TF over GST control)"
same,binding signal,SPIB,"1.35 fold enrichment (6-mer frequency, TF over GST control)"
same,binding signal,ELK3,"1.27 fold enrichment (6-mer frequency, TF over GST control)"
same,binding signal,FEV,"1.24 fold enrichment (6-mer frequency, TF over GST control)"
same,binding signal,ETV5,"1.37 fold enrichment (6-mer frequency, TF over GST control)"
same,binding signal,HSF1,"1.45 fold enrichment (6-mer frequency, TF over GST control)"
same,binding signal,SPIC,"1.36 fold enrichment (6-mer frequency, TF over GST control)"
same,binding signal,ELF4,"1.34 fold enrichment (6-mer frequency, TF over GST control)"
same,binding signal,ELK4,"1.22 fold enrichment (6-mer frequency, TF over GST control)"
same,binding signal,ETV2,"1.25 fold enrichment (6-mer frequency, TF over GST control)"
same,binding signal,ELF3,"1.09 fold enrichment (6-mer frequency, TF over GST control)"
same,binding signal,CRX,"1.94 fold enrichment (6-mer frequency, TF over GST control)"
same,binding signal,ETV1,"1.34 fold enrichment (6-mer frequency, TF over GST control)"
